A selection: hits, their analogues and other compounds. The true share with any hit is near 3.8%.
A549 viability – Nrf2 qHTS screen for inhibitors: counterscreen for cytotoxicity | A549 ARE-Fluc cells, CellTiter-Fluor viability, 18-24 h | Potency, µM (titrated, usually from 46 µM), usual class: inhibitors | actives 0.16% (n = 390,000)
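A549 ARE_Fluc cells in 5% FBS OPTI-MEM were exposed to compounds in concentration-response for 18-24 h at 37 deg C. Viability was read by CellTiter-Fluor fluorescence (Ex 405/Em 525) after 30 min, before the luciferase read.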
ATXN viability – Viability Counterscreen for Primary qHTS for Inhibitors of ATXN expression; S2 cells (HEK-293 line with an ATXN2-luciferase reporter) viability, CellTiter-Fluor protease fluorescence, 24 h; Potency, µM (top dose mostly 56.7 µM), hits mostly cytotoxic; actives 0.49% (n = 400,000); note: nearly all actives have a fitted effect of over 40% in size
Nrf2 inh – Nrf2 qHTS screen for inhibitors. Potency, µM (titrated, usually from 46 µM), actives largely listed as inhibitors. A549 ARE-Fluc reporter, luciferase luminescence, 18-24 h. actives 2.1% (n = 360,000); note: nearly all actives have a fitted effect of over 60% in size
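Quantitative HTS in A549 cells stably bearing an antioxidant response element-firefly luciferase construct. Inhibition of Nrf2-driven transcription was scored by luminescence after 18-24 h of compound exposure at 37 °C.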
TGFb inhibitor – qHTS for Inhibitors of TGF-b; HepG2 CAGA-GFP TGF-b/SMAD3 reporter, GFP fluorescence, 18 h; TGF-beta stimulated, 500 pg/mL final; Potency, µM (highest dose often 46.1 µM), most hits filed as inhibitors; actives 1.2% (n = 410,000); note: nearly all actives have a fitted effect of over 65% in size
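TGF-beta reporter screen: HEPG2 CAGA-GFP, 1% FBS, 500 pg/mL TGF-beta final, 18 h; per-cell GFP summed per well; curves fitted and categorized by class.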
HepG2 tox – qHTS for Inhibitors of TGF-b: Cytotox Counterscreen; actives 0.76% (n = 410,000); HepG2 CAGA-GFP viability, ATP luminescence, 18 h; AID 588856, 2011; Potency, µM (top dose mostly 46.1 µM), hits mostly cytotoxic
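HepG2 CAGA-GFP cells (1000/well, DMEM with 1% FBS) received compound, then TGF-beta at 500 pg/mL final, and were incubated 18 hours at 37 degrees C. Viability was read by CellTiter-Glo luminescence. Media-only wells were set as complete cell-killing and DMSO as no toxicity.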
ATXN2 expr inh – Primary qHTS for Inhibitors of ATXN expression | HEK-293 ATXN2-luciferase reporter, luminescence, 24 h | Potency, µM (top dose mostly 57 µM), most hits filed as inhibitors | actives 0.72% (n = 360,000) | AID 1745845, 2022; note: nearly all actives have a fitted effect of over 55% in size
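qHTS (up to 57 uM final) was run with 24 h compound exposure of reporter cells at 37 °C. Each well was multiplexed: SteadyGlo luminescence measured ATXN2-luciferase expression after a fluorogenic Gly-Phe-AFC viability readout (25 uM final).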
Large screens that a line does not name were inactive; ! = not confirmed by another sample. Calls come from the whole dose curve; as a rule, active = well fitted curve in the direction sought with a large enough effect; inconclusive = small, poorly fitted or top-dose-only effect, or another doubt; inactive = no such curve, though single readings can be large; an effect the other way counts as inactive or inconclusive.

O=C(Nc1cccc(C(=O)OCc2cc(=O)n3c4c(sc3n2)CCCC4)c1)c1cccc(F)c1	TGFb inhibitor inconclusive (no result: ATXN viability, Nrf2 inh, ATXN2 expr inh)
CCOC(=O)C1=C(COC(=O)c2sccc2C)NC(=O)NC1C (stereo not given)	none (no result: ATXN2 expr inh)
CC(=O)Nc1cccc(NC(=O)CSc2cn(CC(=O)N3CCCCCC3)c3ccccc23)c1	none (no result: ATXN viability, ATXN2 expr inh)
Cc1ccc(CNC(=O)c2ccc3c(c2)CCN3S(=O)(=O)c2ccc(Br)cc2)cc1	TGFb inhibitor inconclusive
Cc1cc2c3c(c1C)C1(C(=O)N3C(C)(C)CC2C)C(C#N)=C(N)Oc2cc(O)ccc21 (stereo not given)	A549 viability inconclusive, ATXN viability 22.4µM, Nrf2 inh inconclusive, TGFb inhibitor inconclusive, ATXN2 expr inh inconclusive
CC(=O)CSc1ncnc2sc3c(c12)CCC(C)C3 (stereo not given)	none
Cc1cccc(C)c1NC(=O)CN(C)C(=O)c1cccc(S(=O)(=O)N2CCN(C)CC2)c1	none
COc1ccc(CC(=O)Nc2ccc3nc(Nc4cccc(Cl)c4)cc(C)c3c2)cc1OC	Nrf2 inh 16.4µM, ATXN2 expr inh inconclusive (no result: ATXN viability)
COc1ccccc1-c1ncn(Cc2cccc(-c3ccccc3)c2)c1CC(C)C	ATXN viability 11µM, ATXN2 expr inh 11µM (no result: A549 viability, Nrf2 inh, TGFb inhibitor, HepG2 tox)
COc1cc(/C=C2\COC/C(=C\c3ccc(O)c(OC)c3)C2=O)ccc1O	A549 viability inconclusive, Nrf2 inh inconclusive, TGFb inhibitor 6.3µM, ATXN2 expr inh inconclusive (no result: ATXN viability)
CCc1ccc(-c2nnn(CCC#N)n2)cc1	Nrf2 inh inconclusive
Cc1ccc(-n2c(C)cc(/C=N/NC(N)=S)c2C)cc1	none
N/C(=N\OC(=O)N1CCOCC1)c1ccc(Cl)cc1	none
CCCN1C(C(=O)c2ccccc2)=C(OC(=O)c2ccc(F)cc2)c2ccccc2S1(=O)=O	A549 viability inconclusive, Nrf2 inh inconclusive, TGFb inhibitor 18µM (no result: ATXN viability, ATXN2 expr inh)
Nc1c(-c2ccccc2)c(CSc2nc3ccccc3[nH]2)nn1-c1cccc(Cl)c1	Nrf2 inh 23.1µM
Cc1cc(-n2c(C)cc(C(=O)CCl)c2C)no1	ATXN viability inconclusive, TGFb inhibitor 8.9µM, HepG2 tox 11µM
COc1cc(C(=O)NCCc2csc(-c3ccc(Cl)cc3)n2)cc(OC)c1OC	ATXN2 expr inh 20µM (no result: ATXN viability, Nrf2 inh)
COc1cccc(/C=C2/Sc3ccc(C(=O)NCCN4CCCC4)cc3NC2=O)c1	ATXN viability inconclusive, TGFb inhibitor inconclusive, HepG2 tox 14µM (no result: ATXN2 expr inh)
CCCCOc1ncnc2c1[nH]c1ccc(F)cc12	Nrf2 inh 2.06µM
Cc1cc(C)c(S(=O)(=O)c2ccc(Cl)cc2)c(Cl)n1	Nrf2 inh inconclusive
O=C(COc1ccc2c3c(c(=O)oc2c1)CCC3)N1CCN(c2ccc(F)cc2)CC1	Nrf2 inh 23µM, TGFb inhibitor inconclusive
Cc1ccc(OCCCSc2ncccn2)cc1C	Nrf2 inh inconclusive
Cc1cc(NC(=O)Nc2nnc(N(C)C3CCCCC3)s2)ccc1Br	Nrf2 inh 25.9µM (no result: ATXN viability, ATXN2 expr inh)
O=C(CCN=C1NS(=O)(=O)c2ccccc21)Nc1ccc(F)cc1Cl	Nrf2 inh 9.2µM (no result: ATXN2 expr inh)
COc1ccc2nc(SCC(=O)N(C)C3CCCCC3)c(C#N)cc2c1	Nrf2 inh inconclusive, TGFb inhibitor inconclusive
Cc1ccc(CNc2ccc(-c3nc(-c4ccncc4)no3)cc2[N+](=O)[O-])cc1	none
CN(C(=O)c1cc2c(=O)oc3ccccc3c2s1)c1ccc(F)cc1	none
